Over roughly 16,000 sequences, “rpm ratio (pull-down/input)” has its median near 0.94; the highest 2% begin near 1.7. For the sample, the highest values were picked, then their nearest neighbours and some sequences at random.

This assay addresses T1, MBP-FoxP1dN (Mus musculus, UniProt P58462 326-579).
T1 sequence: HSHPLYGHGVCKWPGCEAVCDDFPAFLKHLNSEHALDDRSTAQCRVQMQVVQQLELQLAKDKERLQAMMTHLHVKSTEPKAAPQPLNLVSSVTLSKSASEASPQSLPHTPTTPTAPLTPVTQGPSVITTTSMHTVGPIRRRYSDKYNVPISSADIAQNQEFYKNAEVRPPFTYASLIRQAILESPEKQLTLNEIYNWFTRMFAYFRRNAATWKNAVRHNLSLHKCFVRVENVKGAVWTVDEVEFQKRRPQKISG
In words: PD-seq (MBP pull-down with sequencing); 20 mM Tris-HCl pH 7.5, 100 mM NaCl, 1.5 mM MgCl2, 0.4 uM protein, 0.1 uM dsDNA library, 30 min, room temperature, amylose pull-down; high values mean tight binding. As to conditions: protein: recombinant; tags: His6-MBP; chain copies: 2; dsDNA, one strand shown. Put shortly:
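Binding is reads-per-million enrichment of pull-down over input, with replicates pooled. It comes from 30 min room-temperature incubation in Tris pH 7.5 buffer with NaCl and MgCl2 of 0.4 µM His6-MBP-tagged, N-terminally truncated mouse FoxP3 or FoxP1 fragment from E. coli with 0.1 µM Klenow-filled degenerate double-stranded DNA library, followed by amylose resin capture, three washes and Illumina sequencing of the released DNA.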
As for “GATGATTGTTCTCCCAGCTGATGAATTTGTCTATTCGAGTAAACAAATTTTCCTAATCTTTCTGTTCAAGCGCCATCTAC”, the binding signal is 1.28 RPM ratio (pull-down/input).

In the case of “GATGATTGTTCTCCCAGCTGATGAATTTGCAAAATCGAGTAAACAAATTTTCCTAATCTTTCTGTTCAAGCGCCATCTAC”, the binding signal is 1.13 RPM ratio (pull-down/input).

“GATGATTGTTCTCCCAGCTGATGAATTTGATATGTCGAGTAAACAAATTTTCCTAATCTTTCTGTTCAAGCGCCATCTAC”: the binding signal is 1 RPM ratio (pull-down/input).

With “GATGATTGTTCTCCCAGCTGATGAATTGAGTGGCTCGAGTAAACAAATTTTCCTAATCTTTCTGTTCAAGCGCCATCTAC”, the binding signal was 0.823 RPM ratio (pull-down/input).

In the case of “GATGATTGTTCTCCCAGCTGATGAATTTGTTGGGTCGAGTAAACAAATTTTCCTAATCTTTCTGTTCAAGCGCCATCTAC”, the binding signal is 1.56 RPM ratio (pull-down/input).

Consider “GATGATTGTTCTCCCAGCTGATGAATTGCTATGTTCGAGTAAACAAATTTTCCTAATCTTTCTGTTCAAGCGCCATCTAC”, for which the binding signal was 1.24 RPM ratio (pull-down/input).

As for “GATGATTGTTCTCCCAGCTGATGAATTGGTTGTATCGAGTAAACAAATTTTCCTAATCTTTCTGTTCAAGCGCCATCTAC”, the binding signal is 1.3 RPM ratio (pull-down/input).

As for “GATGATTGTTCTCCCAGCTGATGAATTCAACACATCGAGTAAACAAATTTTCCTAATCTTTCTGTTCAAGCGCCATCTAC”, the binding signal is 1.3 RPM ratio (pull-down/input).

In the case of “GATGATTGTTCTCCCAGCTGATGAATTATTTGCGTCGAGTAAACAAATTTTCCTAATCTTTCTGTTCAAGCGCCATCTAC”, the binding signal is 1.66 RPM ratio (pull-down/input).

Consider “GATGATTGTTCTCCCAGCTGATGAATTGTGAAAGTCGAGTAAACAAATTTTCCTAATCTTTCTGTTCAAGCGCCATCTAC”, for which the binding signal was 1.01 RPM ratio (pull-down/input).

Regarding “GATGATTGTTCTCCCAGCTGATGAATTCTGTTTTTCGAGTAAACAAATTTTCCTAATCTTTCTGTTCAAGCGCCATCTAC”, the binding signal was 1.99 RPM ratio (pull-down/input).

For “GATGATTGTTCTCCCAGCTGATGAATTTTGAGGGTCGAGTAAACAAATTTTCCTAATCTTTCTGTTCAAGCGCCATCTAC”, the binding signal is 0.774 RPM ratio (pull-down/input).

For “GATGATTGTTCTCCCAGCTGATGAATTTATGACCTCGAGTAAACAAATTTTCCTAATCTTTCTGTTCAAGCGCCATCTAC”, the binding signal was 0.986 RPM ratio (pull-down/input).

In the case of “GATGATTGTTCTCCCAGCTGATGAATTGGTGTTATCGAGTAAACAAATTTTCCTAATCTTTCTGTTCAAGCGCCATCTAC”, the binding signal is 1.9 RPM ratio (pull-down/input).

Consider “GATGATTGTTCTCCCAGCTGATGAATTCTGTTTCTCGAGTAAACAAATTTTCCTAATCTTTCTGTTCAAGCGCCATCTAC”, for which the binding signal is 1.14 RPM ratio (pull-down/input).

Take “GATGATTGTTCTCCCAGCTGATGAATTTGTGTCATCGAGTAAACAAATTTTCCTAATCTTTCTGTTCAAGCGCCATCTAC”: the binding signal was 1.48 RPM ratio (pull-down/input).

In the case of “GATGATTGTTCTCCCAGCTGATGAATTTACGTCGTCGAGTAAACAAATTTTCCTAATCTTTCTGTTCAAGCGCCATCTAC”, the binding signal is 1.25 RPM ratio (pull-down/input).

With “GATGATTGTTCTCCCAGCTGATGAATTTTATGAATCGAGTAAACAAATTTTCCTAATCTTTCTGTTCAAGCGCCATCTAC”, the binding signal was 0.942 RPM ratio (pull-down/input).

As for “GATGATTGTTCTCCCAGCTGATGAATTGTACAAATCGAGTAAACAAATTTTCCTAATCTTTCTGTTCAAGCGCCATCTAC”, the binding signal was 1.35 RPM ratio (pull-down/input).

With “GATGATTGTTCTCCCAGCTGATGAATTGAATGTTTCGAGTAAACAAATTTTCCTAATCTTTCTGTTCAAGCGCCATCTAC”, the binding signal was 1.01 RPM ratio (pull-down/input).

Consider “GATGATTGTTCTCCCAGCTGATGAATTAGTCCTCTCGAGTAAACAAATTTTCCTAATCTTTCTGTTCAAGCGCCATCTAC”, for which the binding signal is 0.936 RPM ratio (pull-down/input).

Consider “GATGATTGTTCTCCCAGCTGATGAATTTATTGCATCGAGTAAACAAATTTTCCTAATCTTTCTGTTCAAGCGCCATCTAC”, for which the binding signal is 1.62 RPM ratio (pull-down/input).

For the sequence “GATGATTGTTCTCCCAGCTGATGAATTAACAATATCGAGTAAACAAATTTTCCTAATCTTTCTGTTCAAGCGCCATCTAC”, the binding signal is 1.87 RPM ratio (pull-down/input).

On to “GATGATTGTTCTCCCAGCTGATGAATTGTTTAGCTCGAGTAAACAAATTTTCCTAATCTTTCTGTTCAAGCGCCATCTAC”, for which the binding signal was 1.89 RPM ratio (pull-down/input).

As to “GATGATTGTTCTCCCAGCTGATGAATTTTGTGTGTCGAGTAAACAAATTTTCCTAATCTTTCTGTTCAAGCGCCATCTAC”, the binding signal is 1.48 RPM ratio (pull-down/input).

For “GATGATTGTTCTCCCAGCTGATGAATTATATATTTCGAGTAAACAAATTTTCCTAATCTTTCTGTTCAAGCGCCATCTAC”, the binding signal is 1.06 RPM ratio (pull-down/input).

Take “GATGATTGTTCTCCCAGCTGATGAATTCTCTGTTTCGAGTAAACAAATTTTCCTAATCTTTCTGTTCAAGCGCCATCTAC”: the binding signal was 0.91 RPM ratio (pull-down/input).

Turning to “GATGATTGTTCTCCCAGCTGATGAATTACTCCAATCGAGTAAACAAATTTTCCTAATCTTTCTGTTCAAGCGCCATCTAC”, the binding signal was 1.1 RPM ratio (pull-down/input).

Turning to “GATGATTGTTCTCCCAGCTGATGAATTATTGATGTCGAGTAAACAAATTTTCCTAATCTTTCTGTTCAAGCGCCATCTAC”, the binding signal was 1.85 RPM ratio (pull-down/input).

Take “GATGATTGTTCTCCCAGCTGATGAATTGATCTTCTCGAGTAAACAAATTTTCCTAATCTTTCTGTTCAAGCGCCATCTAC”: the binding signal is 0.956 RPM ratio (pull-down/input).

“GATGATTGTTCTCCCAGCTGATGAATTTGATGCGTCGAGTAAACAAATTTTCCTAATCTTTCTGTTCAAGCGCCATCTAC”: the binding signal was 1.13 RPM ratio (pull-down/input).

(Values after paper PMC12820563, “FoxP3 forms a head-to-head dimer in vivo and stabilizes its multimerization on adjacent microsatellites”.)
